Measurements from PubChem BioAssay.
Calls of active or inactive are those of the source.

How the values were obtained:
Albumin (Bos taurus) = Albumin (Bos taurus) (UniProt P02769); assay: bovine serum albumin binders on microarray, profiling panel, artefact control for SMM control protein annotation, biochemical, small-molecule microarray, Alexa647 label, 635/667 nm fluorescence (AID 1118); conditions: BSA-A647 binding, fluorescence 635 nm, higher = more signal;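 note: score merges 667 nm emission intensity and signal-to-noise per printed compound spot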
[1] = small-molecule microarray binders of probe aXIP, primary screen, biochemical, NeuroSMM set, 635/667 nm fluorescence (AID 1119); conditions: higher = more signal, called active from +8 up or from −8 down;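 note: probe is the protein aXip251-270 applied at 1 µg/mL to compound-printed slides; binding of probe to printed compounds measured as 667 nm fluorescence plus signal to noise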
[2] = small-molecule binders of probe aNOTCH3, primary screen, biochemical, small-molecule microarray, 635/667 nm fluorescence (AID 1120); conditions: higher = more signal;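 note: probe is a biotin-tagged antibody raised against NOTCH3 rather than NOTCH3 protein; score merges spot fluorescence near 667 nm with spot signal to noise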
[3] = small-molecule binders of probe aNOTCH2, primary screen, biochemical, small-molecule microarray, 635/667 nm fluorescence (AID 1121); conditions: higher = more signal;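 note: score merges feature fluorescence read at 667 nm with its signal to noise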
[4] = target: Carbonic anhydrase 2 (Homo sapiens) (UniProt P00918); assay: CAII small-molecule binders, profiling panel, biochemical, small-molecule microarray, Alexa647-labelled CAII (AID 1122); conditions: CAII-A647 binding fluorescence, higher = more signal
[5] = COS7 lysate on small-molecule microarray, probe aHis, 635 nm (AID 1123); conditions: COS7 cell lysate, fluorescence, higher = more signal;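 note: z-score combines 667nm fluorescence intensity with signal-to-noise per printed compound spot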
[6] = compound binding in COS7 lysate, probe aLAP1, primary screen, cell lysate, small-molecule microarray (AID 1124); conditions: probe aLAP1, fluorescence, higher = more signal;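 note: lysate comes from COS7 cells expressing LAP1 and is applied at 0.3 µg/mL; score merges spot fluorescence near 667 nm with signal-to-noise over triplicate slides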
Sam68 (KHDRBS1) = assay: Sam68 small-molecule binders, primary screen, biochemical, small-molecule microarray, 635 nm fluorescence (AID 1125); conditions: small-molecule microarray binding, higher = more signal;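 note: score merges 667 nm channel intensity with signal to noise over triplicate slides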
[7] = test system: Chordin-like protein 2 (CHRDL2); assay: CHRDL2 small-molecule binders, primary screen, biochemical, small-molecule microarray, 635 nm fluorescence (AID 1126); conditions: small-molecule microarray binding, fluorescence 635 nm; higher = more signal;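 note: printed compound slides probed with Chrdl2 protein at 4 µg/mL for 1 h at 4 C; score merges 667 nm emission intensity with signal to noise over three replicate slides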
[8] = target: Concanavalin-A (Canavalia ensiformis) (UniProt P02866); assay: ConA small-molecule binders, primary screen, artefact control for SMM control protein annotation, biochemical, small-molecule microarray, Alexa647 label, 635 nm (AID 1127); conditions: ConA-A647 binding fluorescence, higher = more signal;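 note: z combines 667 nm emission intensity with signal-to-noise across three replicate slides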
[9] = anti-His antibody binders, primary screen, artefact control for SMM control protein annotation, biochemical, small-molecule microarray, 635 nm fluorescence (AID 1128); conditions: anti-His Alexa647 antibody binding, higher = more signal;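 note: score merges feature fluorescence with signal-to-noise for each printed compound spot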
[10] = test system: Human papillomavirus type 1a E7 protein (residues 1-88); assay: HPV1a E7 small-molecule binders, primary screen, biochemical, small-molecule microarray, residues 1-88, 635 nm (AID 1129); conditions: small-molecule microarray binding, fluorescence 635 nm; higher = more signal
[11] = target: Focal adhesion kinase 1 (Homo sapiens) (UniProt Q05397); assay: small-molecule microarray binders of FAK, primary screen, biochemical, 635/667 nm fluorescence, BSA, DTT (AID 1130); conditions: PTK2 binding, 635 nm fluorescence, higher = more signal;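 note: composite of spot emission at 667 nm and signal to noise over triplicate slides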
[12] = test system: Fibrinogen (Alexa647-labelled); assay: fibrinogen binders on compound microarrays, profiling panel, artefact control for SMM control-protein annotation, biochemical, small-molecule microarray, 635/667 nm fluorescence (AID 1131); conditions: fibrinogen-A647 binding fluorescence, higher = more signal;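 note: z-score merges 667 nm fluorescence with per-spot signal-to-noise over triplicate slides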
[13] = target: Follistatin (Homo sapiens) (UniProt P19883); assay: follistatin binders on small-molecule microarrays, primary screen, biochemical, small-molecule microarray, 635/667 nm fluorescence (AID 1132); conditions: FST binding, 635 nm fluorescence, higher = more signal
[14] = target: Fibroblast growth factor 2 (Homo sapiens) (UniProt P09038); assay: FGF2 binders on small-molecule microarrays, primary screen, biochemical, small-molecule microarray, 635/667 nm fluorescence (AID 1133); conditions: small-molecule microarray binding, FGF2, fluorescence 635/667; higher = more signal
[15] = mitochondrial membrane potential change in A549 cells, profiling panel, cell-based, JC-1 fluorescence, basal, 24 h, 100 nL (AID 1138); conditions: higher = more signal;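 note: A549 lung adenocarcinoma cells under basal conditions with no added stimulus; test concentration not given here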
Lefty1 = Lefty1 binders on small-molecule microarrays, primary screen, biochemical, small-molecule microarray, 635/667 nm fluorescence (AID 1139); conditions: small-molecule microarray binding, fluorescence 635/667; higher = more signal
[16] = test system: wheat germ agglutinin (Triticum aestivum), Alexa647-labelled; assay: wheat germ agglutinin binders on compound microarrays, profiling panel, artefact control for SMM control-protein annotation, biochemical, small-molecule microarray, 635/667 nm fluorescence (AID 1140); conditions: WGA-A647 binding, 635 nm fluorescence, higher = more signal;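 note: score merges 667 nm feature emission with signal to noise over triplicate slides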
[17] = target: Luciferin 4-monooxygenase (Photinus pyralis) (UniProt P08659); assay: firefly luciferase enzyme inhibitors, primary screen, biochemical, luminescence, purified enzyme, 2006 set (AID 1141); conditions: SteadyGlo luminescence, 30 min, higher = more signal, called active from +8 up or from −8 down;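 note: cell-free assay with purified firefly luciferase at 100 ng per well in PBS; test concentration not given here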
Luciferin 4-monooxygenase (Photinus pyralis), sequence (P08659 whole entry, looked up): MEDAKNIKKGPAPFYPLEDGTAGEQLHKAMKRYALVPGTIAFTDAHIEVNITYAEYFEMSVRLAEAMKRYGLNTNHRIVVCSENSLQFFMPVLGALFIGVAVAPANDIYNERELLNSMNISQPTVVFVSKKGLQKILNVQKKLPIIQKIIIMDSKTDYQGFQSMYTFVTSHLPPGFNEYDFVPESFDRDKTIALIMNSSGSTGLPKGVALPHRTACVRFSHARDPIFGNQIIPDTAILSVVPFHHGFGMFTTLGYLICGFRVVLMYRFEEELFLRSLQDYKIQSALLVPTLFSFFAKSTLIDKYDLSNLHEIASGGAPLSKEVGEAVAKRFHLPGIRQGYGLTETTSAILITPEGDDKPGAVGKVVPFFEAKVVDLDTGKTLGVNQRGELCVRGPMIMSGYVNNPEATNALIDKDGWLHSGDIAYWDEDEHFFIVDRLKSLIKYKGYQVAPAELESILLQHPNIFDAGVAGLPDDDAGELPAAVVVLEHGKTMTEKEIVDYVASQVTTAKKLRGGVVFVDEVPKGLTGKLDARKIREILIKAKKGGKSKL

Albumin (Bos taurus), sequence (P02769 whole entry, looked up): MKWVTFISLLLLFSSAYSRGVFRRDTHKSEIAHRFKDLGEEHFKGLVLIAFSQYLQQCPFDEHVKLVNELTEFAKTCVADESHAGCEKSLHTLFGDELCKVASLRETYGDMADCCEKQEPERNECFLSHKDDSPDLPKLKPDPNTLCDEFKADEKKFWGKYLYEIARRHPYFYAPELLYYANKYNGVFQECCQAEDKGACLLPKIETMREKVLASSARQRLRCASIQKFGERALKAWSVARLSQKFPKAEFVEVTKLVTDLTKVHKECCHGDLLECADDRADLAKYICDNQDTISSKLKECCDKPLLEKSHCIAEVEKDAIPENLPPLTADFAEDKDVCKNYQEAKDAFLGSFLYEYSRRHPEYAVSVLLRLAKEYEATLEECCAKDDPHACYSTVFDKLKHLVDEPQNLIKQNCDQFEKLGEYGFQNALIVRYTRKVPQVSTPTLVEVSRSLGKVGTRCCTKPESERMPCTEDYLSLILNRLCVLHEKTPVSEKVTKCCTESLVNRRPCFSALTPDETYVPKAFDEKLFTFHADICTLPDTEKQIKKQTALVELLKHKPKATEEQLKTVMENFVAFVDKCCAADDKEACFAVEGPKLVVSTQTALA
Focal adhesion kinase 1 (Homo sapiens), sequence (Q05397 whole entry, looked up): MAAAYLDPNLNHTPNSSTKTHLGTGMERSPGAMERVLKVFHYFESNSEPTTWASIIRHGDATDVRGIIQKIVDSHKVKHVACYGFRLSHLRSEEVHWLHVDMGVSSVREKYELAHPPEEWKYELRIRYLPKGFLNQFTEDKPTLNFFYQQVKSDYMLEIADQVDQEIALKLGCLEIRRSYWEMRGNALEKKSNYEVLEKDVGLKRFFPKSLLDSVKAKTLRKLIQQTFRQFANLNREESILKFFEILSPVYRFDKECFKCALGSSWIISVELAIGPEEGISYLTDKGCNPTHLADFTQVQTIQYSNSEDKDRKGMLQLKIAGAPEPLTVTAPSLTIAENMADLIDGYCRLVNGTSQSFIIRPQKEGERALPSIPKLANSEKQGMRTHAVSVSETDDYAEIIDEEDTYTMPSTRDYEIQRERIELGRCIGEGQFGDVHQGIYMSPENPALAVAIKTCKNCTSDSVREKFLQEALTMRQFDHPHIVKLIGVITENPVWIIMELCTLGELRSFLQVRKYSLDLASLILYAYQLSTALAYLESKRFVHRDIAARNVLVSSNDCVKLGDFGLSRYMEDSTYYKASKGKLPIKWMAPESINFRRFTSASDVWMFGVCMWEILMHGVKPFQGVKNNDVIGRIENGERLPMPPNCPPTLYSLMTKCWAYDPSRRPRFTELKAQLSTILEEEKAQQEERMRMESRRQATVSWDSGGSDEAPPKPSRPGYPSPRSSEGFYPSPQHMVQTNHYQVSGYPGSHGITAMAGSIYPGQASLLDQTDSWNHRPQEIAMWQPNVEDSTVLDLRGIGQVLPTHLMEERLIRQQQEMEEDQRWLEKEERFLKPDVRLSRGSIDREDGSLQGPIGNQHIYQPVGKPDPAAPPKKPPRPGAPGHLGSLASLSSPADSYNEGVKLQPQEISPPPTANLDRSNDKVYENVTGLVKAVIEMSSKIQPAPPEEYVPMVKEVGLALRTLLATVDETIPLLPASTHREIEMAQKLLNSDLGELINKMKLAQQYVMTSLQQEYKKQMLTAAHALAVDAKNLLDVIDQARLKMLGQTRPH
Follistatin (Homo sapiens), sequence (P19883 whole entry, looked up): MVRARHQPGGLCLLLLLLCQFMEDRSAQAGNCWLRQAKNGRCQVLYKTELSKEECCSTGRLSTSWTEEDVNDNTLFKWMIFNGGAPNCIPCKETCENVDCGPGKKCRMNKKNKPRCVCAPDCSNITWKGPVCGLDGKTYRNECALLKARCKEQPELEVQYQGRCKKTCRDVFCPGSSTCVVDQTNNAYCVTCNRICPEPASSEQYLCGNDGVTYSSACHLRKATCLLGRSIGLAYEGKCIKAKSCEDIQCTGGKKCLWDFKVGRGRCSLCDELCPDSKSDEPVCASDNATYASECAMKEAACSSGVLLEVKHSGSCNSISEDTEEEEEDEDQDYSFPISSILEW
Fibroblast growth factor 2 (Homo sapiens), sequence (P09038 whole entry, looked up): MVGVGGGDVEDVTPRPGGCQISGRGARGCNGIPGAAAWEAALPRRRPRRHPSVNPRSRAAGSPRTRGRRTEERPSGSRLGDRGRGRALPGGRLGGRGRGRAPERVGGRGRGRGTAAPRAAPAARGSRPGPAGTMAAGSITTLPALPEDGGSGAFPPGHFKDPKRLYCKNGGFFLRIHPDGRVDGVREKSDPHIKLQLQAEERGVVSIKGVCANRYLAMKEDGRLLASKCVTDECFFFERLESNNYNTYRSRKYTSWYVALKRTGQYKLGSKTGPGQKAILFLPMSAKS
Concanavalin-A (Canavalia ensiformis), sequence (P02866 whole entry, looked up): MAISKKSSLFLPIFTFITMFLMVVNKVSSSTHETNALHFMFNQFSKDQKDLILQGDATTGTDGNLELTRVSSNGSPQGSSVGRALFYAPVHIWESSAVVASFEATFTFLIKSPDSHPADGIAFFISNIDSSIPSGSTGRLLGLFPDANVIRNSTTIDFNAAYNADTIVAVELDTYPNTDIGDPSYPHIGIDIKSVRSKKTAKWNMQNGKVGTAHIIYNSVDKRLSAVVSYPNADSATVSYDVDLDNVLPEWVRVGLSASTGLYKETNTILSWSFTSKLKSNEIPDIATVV

Row | SMILES | composite z-score (Albumin (Bos taurus)) | composite Z-score [1] | composite z-score [2] | composite z-score [3] | composite z-score [4] | composite z-score [5] | composite z-score [6] | composite z-score (Sam68 (KHDRBS1)) | composite z-score [7] | composite z-score [8] | composite z-score [9] | composite z-score [10] | composite z-score [11] | composite z-score [12] | composite z-score [13] | composite z-score [14] | z-score [15] | composite z-score (Lefty1) | composite z-score [16] | z-score [17]
1 | CC(C)CN1C(=O)[C@@]2(Cc3ccccc31)c1ccccc1C(=O)N(C1CCCCC1)[C@H]2c1ccc(CO)cc1 | -0.436 | 0.439 (inactive) | -0.0647 | -0.0433 | 0.781 | 0.878 | 1.23 | -0.18 | -1.43 | -1.42 | -1.34 | -1.05 | -0.133 | -1.04 | -0.447 | -0.914 | -0.269 | -1.28 | -1.14 | -0.275 (inactive)
2 | C=CC[C@]1(C(=O)O)N=C(c2ccc(OCCCO)cc2)O[C@H]1c1ccccc1N=[N+]=[N-] | 0.548 | 0.0407 (inactive) | 0.0807 | -0.159 | 0.668 | 1.45 | 1.24 | 0.0203 | -0.37 | 0.642 | 0.258 | -0.171 | 0.0806 | -0.17 | -0.0493 | -0.124 | 1.28 | -1.09 | 0.0828 | -12.3 (active)
3 | NC(=O)NCC#Cc1ccc2c(c1)[C@]1(C(=O)N2)[C@H](C(=O)N2CCCCCCC2)[C@H]2C(=O)O[C@H](c3ccccc3)[C@H](c3ccccc3)N2[C@@H]1c1ccccc1OCCO | 0.408 | 4.79 (inactive) | 1.43 | 0.985 | 0.953 | 4.03 | 1.26 | 1.31 | 1.56 | 1.11 | 1.03 | 1.27 | 2.88 | 0.743 | 1.51 | 0.0779 | 0.209 | 1.32 | 1.59 | -0.984 (inactive)
4 | O=C1O[C@H](c2ccccc2)[C@H](c2ccccc2)N2[C@H]1[C@@H](C(=O)Nc1nc3ccccc3s1)[C@]1(C(=O)Nc3ccc(C#CC4=CCCCC4)cc31)[C@H]2c1ccccc1OCCO | 0.581 | 0.329 (inactive) | 0.0452 | -0.14 | 0.23 | 0.834 | -0.189 | 1.3 | 0.497 | 1 | 0.485 | 1.15 | 0.66 | 0.797 | 0.968 | 1.2 | -2.27 | 0.966 | -0.17 | -1.01 (inactive)
5 | COCCOC(=O)N1C(=O)[C@@]2(c3cc(C#CCNC(N)=O)ccc31)[C@H](c1ccc(OCCO)cc1)N1[C@H](c3ccccc3)[C@H](c3ccccc3)OC(=O)[C@H]1[C@@H]2C(=O)N1CCCCCCC1 | -0.208 | -0.333 (inactive) | 0.255 | -0.0059 | 0.174 | 0.043 | 0.332 | 0.82 | 0.137 | 0.669 | -0.347 | 0.718 | 0.422 | 0.355 | 1.35 | 0.117 | -0.99 | 0.854 | 0.884 | -1.45 (inactive)
6 | O=C(CS)NCCCCCNC(=O)[C@H]1C[C@H]2C(=O)N[C@@H](Cc3ccccc3)C(=O)N2[C@H]1c1ccc(O)cc1 | 0.237 | -0.65 (inactive) | 0.114 | -0.0598 | 0.436 | 0.704 | 0.393 | 1.32 | 0.905 | 1.17 | 1.58 | 1.06 | 0.485 | 0.948 | 1.43 | 1.14 | -0.586 | 0.854 | 1.21 | -2.91 (inactive)
7 | CC(C)(C)OC(=O)CC[C@]1(C(=O)NCCN2CCOCC2)N=C(c2ccc(OCCCO)cc2)O[C@H]1c1ccccc1CN=[N+]=[N-] | 0.433 | 0.192 (inactive) | 0.145 | -0.057 | 0.865 | 2.05 | 0.663 | 1.32 | -1.1 | 0.922 | 2.63 | 1.17 | 1.17 | 0.75 | -0.651 | -0.962 | 0.22 | -0.697 | 1.31 | -0.736 (inactive)
8 | O=C1O[C@@H](c2ccccc2)[C@@H](c2ccccc2)N2[C@@H](c3ccc(OCCO)cc3)[C@]3(C(=O)Nc4ccc(C#CCCO)cc43)[C@@H](C(=O)N3CCN(c4ncccn4)CC3)[C@H]12 | 0.536 | 0.337 (inactive) | 0.143 | -0.0684 | 0.485 | 1.87 | 0.188 | 1.32 | 0.168 | 1.17 | 0.468 | 1 | 0.341 | 0.941 | 1.34 | 0.331 | -0.0856 | 0.635 | 1.2 | 0.47 (inactive)
9 | O=C1c2ccccc2[C@](Cc2ccccc2I)(C(=O)O)[C@H](c2ccc(CO)cc2)N1C1CCCCC1 | 0.823 | 0.222 (inactive) | 0.447 | -0.0708 | 0.739 | 3.57 | 0.589 | 1.3 | -0.423 | 1.21 | 1.52 | 1.24 | 0.398 | 0.801 | 1.33 | 1.06 | -0.254 | 0.4 | 1.13 | -0.757 (inactive)
10 | C=CC[C@]1(C(=O)N2CCCCC2)N=C(c2ccc(OCCCO)cc2)O[C@H]1c1ccccc1N=[N+]=[N-] | 0.947 | 0.103 (inactive) | 0.486 | 0.284 | 0.789 | 2.81 | 0.941 | 1.3 | -0.154 | 1.13 | 2.94 | 1.26 | 0.426 | 1.01 | 1.4 | 1.55 | -0.591 | 1.48 | 1.37 | -10 (active)
11 | CCCC=C(CCC)[C@@H](NS(=O)(=O)c1cccc(C(F)(F)F)c1)c1ccc(C(=O)OC)cc1 | -0.0532 | 0.136 (inactive) | 1.7 | 1.06 | 0.169 | 0.455 | 0.134 | 0.601 | -1.35 | 0.804 | 0.54 | 0.4 | -0.209 | 0.436 | 0.572 | 0.319 | 0.622 | 0.0304 | 0.295 | 2.82 (inactive)
